Where “and” joins values, the source holds several entries; their conditions need not be identical. Equal values may be shown once. Inconclusive results are not listed. Calls of active or inactive are those of the source. Unless noted, the call rests on the fitted dose curve; in most records, active means well fitted curve in the direction sought with a large enough effect; inconclusive means small, poorly fitted or top-dose-only effect, or another doubt; inactive means no such curve, though single readings can be large; an effect the other way counts as inactive or inconclusive.
Key:
[1] = Validation of Assay for Modulators of Lamin A Splicing (AID 1459; active means well fitted curve in the direction sought with a large enough effect in the signal ratio; the % refers to the signal ratio;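 further: cells exposed to compound for two days before reading; 0% is about no effect; ratio rise marks activators and ratio drop marks inhibitors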); conditions: Lamin A splicing dual RFP/GFP fluorescence reporter; series mostly up to 9.22 µM
Method in brief: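 S3 HeLa stably expressing lamin A-EGFP splicing minigene and DsRed2, 600 cells/well in Opti-MEM with 2% FBS, treated 48 h at 37C; laser-scanning cytometry gives GFP/RFP total intensity ratio; ancitabine positive control, 0.5% DMSO vehicle.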

[2] = qHTS Assay for Lipid Storage Modulators (AID 1519; calls by dose curve; on activity change, negative = inhibition: on the % scale 0 is the no-effect control and ±100 the full control effect); conditions: Drosophila S3 cells, BODIPY lipid droplet/cell ratio, laser cytometry, cells loaded with oleic acid
Method in brief: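 Cells seeded at 5,000 per well were treated with compounds over a concentration series and loaded with oleic acid (400 uM, as added). Lipid droplet fluorescence (488 nm excitation, 500-530 nm channel) was read by laser-scanning cytometry and normalized to 20 uM Triacsin C.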

[3] = target: DNA repair nuclease/redox regulator APEX1 (Homo sapiens) (UniProt P27695); assay: qHTS Validation Assay for Inhibitors of the Human Apurinic/apyrimidinic Endonuclease 1 (APE1) (AID 1705;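 further: TAMRA fluorescence gain over two minutes as APE1 cuts a quenched THF abasic duplex; on the % scale 0 is the no-effect control and ±100 the full control effect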); conditions: purified APE1 endonuclease activity, fluorescence, titration; series mostly up to 57.1 µM
Method in brief: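 Fluorogenic double-stranded THF abasic-site substrate (5'-TAMRA/3'-BHQ-2), 50 nM final. Enzyme preincubated with compound 15 min at room temperature, then substrate added. Kinetic fluorescence (ex 525/em 598 nm) read three times at 60 s intervals; activity taken as third-minus-first read difference.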

[4] = Counterscreen for APE1 Inhibitors: Fluorescent Dye Displacement Validation Assay (AID 1707); conditions: fluorescent dye displacement from DNA; series mostly up to 57.1 µM;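 further: plate controls were ThO with dsDNA and no compound for no effect and ThO without dsDNA for full effect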
Method in brief: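 Reaction mixture of 250 nM Thiazole Orange and 50 nM double-stranded abasic-site DNA was dispensed, compounds were pin-transferred, and fluorescence was read at endpoint (480 nm ex, 540 nm em). Reduced fluorescence indicated dye displacement by DNA binding.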

[5] = target: Endonuclease 4 (Escherichia coli (strain K12)) (UniProt P0A6C1); assay: Counterscreen for APE1 Inhibitors: qHTS Validation Assay for Inhibitors of Endonuclease IV (AID 1708); further: on the % scale 0 is the no-effect control and ±100 the full control effect; conditions: E. coli endonuclease IV, DNA cleavage fluorescence; series mostly up to 57.1 µM
Method in brief: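 Measured as reaction progress, the fluorescence gain between first and third kinetic reads after adding 50 nM TAMRA/BHQ-2 THF duplex to 2 nM enzyme preincubated 15 min with compound; 2 mM MgCl2, pH 7.5.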

[6] = qHTS for differential inhibitors of proliferation of Plasmodium falciparum line 7G8 (AID 1815); conditions: Plasmodium falciparum 7G8 proliferation inhibition; series mostly up to 28.7 µM;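 further: parasite growth measured after three days of incubation; plate controls were vehicle wells for no effect and reference inhibitor wells for full effect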
[7] = qHTS for differential inhibitors of proliferation of Plasmodium falciparum line GB4 (AID 1816); conditions: Potency: Plasmodium falciparum GB4 proliferation inhibition; series mostly up to 28.7 µM;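 further: parasite growth measured after 72 h incubation; 0% = vehicle DMSO and -100% = reference inhibitor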
[8] = qHTS for differential inhibitors of proliferation of Plasmodium falciparum line 3D7 (AID 1876);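 further: parasite growth measured after three days of culture; 0% = vehicle wells and -100% = reference inhibitor wells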; conditions: P. falciparum 3D7 proliferation inhibition; series mostly up to 28.7 µM
[9] = qHTS for differential inhibitors of proliferation of Plasmodium falciparum line D10 (AID 1877); conditions: series mostly up to 28.7 µM;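 further: parasites grown with compound for 72 h before DNA staining; plate controls were vehicle wells for no effect and reference inhibitor wells for full effect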
[10] = qHTS for differential inhibitors of proliferation of Plasmodium falciparum line Dd2 (AID 1882); conditions: Potency: Plasmodium falciparum Dd2 proliferation inhibition; series mostly up to 28.7 µM; further: nearly all actives have a fitted effect of over 65% in size; further: potency means the concentration at half of the fitted maximal effect;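 on activity change, negative = inhibition: compound exposure of 72 h on infected erythrocytes; plate controls were DMSO vehicle for no effect and 0.29 µM artemisinin for full effect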
Method in brief: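 RBC culture, 0.3% parasitemia / 2.5% Hct final; cpd added by pin tool in DMSO; 72 h, 37 C, 5% CO2; lysis buffer + SYBR Green I, o/n RT dark; FI 485/535; norm. to artemisinin 0.29 uM and DMSO.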

[11] = qHTS for differential inhibitors of proliferation of Plasmodium falciparum line W2 (AID 1883); conditions: Potency: Plasmodium falciparum W2 proliferation inhibition; series mostly up to 28.7 µM;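 further: parasites grown with compound for 72 h before lysis and staining; 0% = vehicle wells and -100% = control inhibitor wells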
[12] = qHTS for differential inhibitors of proliferation of Plasmodium falciparum line HB3 (AID 1886); conditions: Potency: Plasmodium falciparum HB3 proliferation inhibition; series mostly up to 28.7 µM;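 further: parasites grown with compound for 72 h before SYBR Green readout; plate controls were vehicle for no effect and reference inhibitor for full effect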
[13] = qHTS Assay for Modulators of Human Peripheral Myelin Protein 22 (PMP22) Expression/Activity (AID 1967; active means well fitted curve in the direction sought with a large enough effect in the signal ratio; the % refers to the signal ratio;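 further: 0% = untreated cells and 100% end not stated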); conditions: Cell-based PMP22 reporter, dual-color luciferase ratio, 0% = compound-free control cells, mouse Pmp22 promoter in mouse Schwann cells; series mostly up to 115 µM
Method in brief: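 Mouse MSC80 Schwann cells carrying Pmp22 promoter–green click beetle luciferase plus EF-alpha–red luciferase control, dosed 24 h at 37 °C. Dual-filter luminescence, overlap-corrected; %Activity from green/red ratio normalised to untreated cells, concentration-response curves fitted.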

[14] = target: Ferritin light chain (Equus caballus) (UniProt P02791); assay: qHTS Validation Assay for Identification of Novel General Anesthetics (AID 2323); conditions: horse apoferritin, anesthetic-site fluorescent probe displacement; series mostly up to 76.9 µM; further: on the % scale 0 is the no-effect control and ±100 the full control effect
Method in brief: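 Horse-spleen apoferritin (10 uM) in PBS with 50% saturated 1-aminoanthracene; compounds pin-transferred, 10 min at room temperature. Fluorescence read at 380/535 nm, normalized to free 1-AMA and 1-AMA/apoferritin values; four-parameter Hill fit.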

[15] = target: ATP-dependent DNA helicase Q1 (Homo sapiens) (UniProt P46063); assay: qHTS Validation Assay for Inhibitors of RecQ-Like Dna Helicase 1 (RECQ1) (AID 2353); conditions: recombinant RECQ1 helicase DNA unwinding assay; series mostly up to 25.6 µM;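 further: plate controls were DMSO vehicle for no effect and enzyme-free control for full effect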
Method in brief: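 RECQ1T1 50 nM; forked duplex (20 bp + 30-nt ss tails) 200 nM, ATP 2 mM final; pH 8.0, 2 mM MgCl2, 2.5 ug/ml poly(dI-dC); 15 min compound preincubation; discontinuous kinetic read over 2 h at RT.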

[16] = Validation screen for small molecules that induce DNA re-replication in MCF 10A normal breast cells (AID 463097); conditions: MCF 10A cells, DNA re-replication phenotype imaging; series mostly up to 46.1 µM; further: 0% is about no effect; nearly all actives have a fitted effect of over 60% in size
Method in brief: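 MCF 10A cells exposed to compound 48 hr at 37 C, 5% CO2, then Hoechst-stained 40 min. Laser-scanning imaging of nuclear DNA content (405 nm ex, 500-530 nm em); re-replication scored as rise in nuclei with elevated fluorescence intensity.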

[17] = target: RecQ-like DNA helicase BLM (Homo sapiens) (UniProt P54132); assay: qHTS Validation Assay for Inhibitors of Bloom's syndrome helicase (BLM) (AID 2364); conditions: BLM helicase DNA unwinding, fluorescence, in vitro; series mostly up to 57.1 µM;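 further: plate controls were DMSO vehicle for no effect and enzyme-free control for full effect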
Method in brief: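 BLM 50 nM in 25 mM Tris-HCl pH 8.0, 5 mM NaCl, 2 mM MgCl2, 1 mM DTT, 0.01% Tween-20, 2.5 ug/ml poly(dI-dC); 15 min cpd preinc, RT. Start: 200 nM forked DNA + 2 mM ATP (final). TAMRA read, 2 reads 2 h apart.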

[18] = qHTS Assay for Identification of Small Molecule Inducers of Hypoxia Response (AID 2120; active means well fitted curve in the direction sought with a large enough effect in the signal ratio, with a control signal flat, not every such curve was filed as active; the % refers to the signal ratio; further: 0% is about no effect); conditions: hypoxia response reporter cells, beta-lactamase ratio readout; series mostly up to 104 µM
Method in brief: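 Read-out: CCF4 FRET emission ratio 460nm/530nm (excitation 405nm), converted to %Activity, with AC50 fitted across a compound titration. ME-180 cells carried an HRE-driven beta-lactamase reporter; compound exposure 17 h, 37 degrees C.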

[19] = measured here: cell count channel max response
[20] = measured here: lipid channel max response

Ferritin light chain (Equus caballus), sequence (P02791 2-175 limits assumed): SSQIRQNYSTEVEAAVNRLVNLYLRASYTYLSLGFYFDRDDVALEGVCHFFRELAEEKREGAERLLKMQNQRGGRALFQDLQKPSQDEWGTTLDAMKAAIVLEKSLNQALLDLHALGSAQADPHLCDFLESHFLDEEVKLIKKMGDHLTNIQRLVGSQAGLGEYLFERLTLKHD
DNA repair nuclease/redox regulator APEX1 (Homo sapiens), sequence (P27695 whole entry, looked up): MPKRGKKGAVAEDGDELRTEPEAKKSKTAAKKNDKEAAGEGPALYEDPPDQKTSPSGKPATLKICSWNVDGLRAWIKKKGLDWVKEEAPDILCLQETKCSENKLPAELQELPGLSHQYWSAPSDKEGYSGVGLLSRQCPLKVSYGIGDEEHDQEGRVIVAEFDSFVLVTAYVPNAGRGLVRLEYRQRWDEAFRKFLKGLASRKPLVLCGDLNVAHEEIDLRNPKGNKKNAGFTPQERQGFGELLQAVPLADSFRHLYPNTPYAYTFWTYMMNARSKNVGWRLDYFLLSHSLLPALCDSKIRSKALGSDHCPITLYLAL
ATP-dependent DNA helicase Q1 (Homo sapiens), sequence (P46063 whole entry, looked up): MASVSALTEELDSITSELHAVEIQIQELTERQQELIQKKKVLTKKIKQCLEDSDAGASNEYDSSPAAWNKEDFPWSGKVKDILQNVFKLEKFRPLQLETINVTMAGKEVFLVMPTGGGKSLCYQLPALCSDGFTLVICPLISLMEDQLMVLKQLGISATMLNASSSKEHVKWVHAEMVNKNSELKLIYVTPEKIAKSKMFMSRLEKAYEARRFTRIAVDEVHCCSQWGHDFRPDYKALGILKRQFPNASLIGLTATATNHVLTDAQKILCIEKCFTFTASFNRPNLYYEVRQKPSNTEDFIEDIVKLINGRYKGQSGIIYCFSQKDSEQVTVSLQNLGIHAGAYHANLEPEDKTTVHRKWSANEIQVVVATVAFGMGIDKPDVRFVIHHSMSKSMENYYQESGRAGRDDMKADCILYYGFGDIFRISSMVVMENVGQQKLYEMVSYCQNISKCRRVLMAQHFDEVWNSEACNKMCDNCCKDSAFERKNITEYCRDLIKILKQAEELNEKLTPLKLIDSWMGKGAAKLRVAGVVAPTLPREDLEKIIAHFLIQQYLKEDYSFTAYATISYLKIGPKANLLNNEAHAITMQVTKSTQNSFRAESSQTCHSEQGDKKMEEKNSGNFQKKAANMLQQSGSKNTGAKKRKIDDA
RecQ-like DNA helicase BLM (Homo sapiens), sequence (P54132 whole entry, looked up): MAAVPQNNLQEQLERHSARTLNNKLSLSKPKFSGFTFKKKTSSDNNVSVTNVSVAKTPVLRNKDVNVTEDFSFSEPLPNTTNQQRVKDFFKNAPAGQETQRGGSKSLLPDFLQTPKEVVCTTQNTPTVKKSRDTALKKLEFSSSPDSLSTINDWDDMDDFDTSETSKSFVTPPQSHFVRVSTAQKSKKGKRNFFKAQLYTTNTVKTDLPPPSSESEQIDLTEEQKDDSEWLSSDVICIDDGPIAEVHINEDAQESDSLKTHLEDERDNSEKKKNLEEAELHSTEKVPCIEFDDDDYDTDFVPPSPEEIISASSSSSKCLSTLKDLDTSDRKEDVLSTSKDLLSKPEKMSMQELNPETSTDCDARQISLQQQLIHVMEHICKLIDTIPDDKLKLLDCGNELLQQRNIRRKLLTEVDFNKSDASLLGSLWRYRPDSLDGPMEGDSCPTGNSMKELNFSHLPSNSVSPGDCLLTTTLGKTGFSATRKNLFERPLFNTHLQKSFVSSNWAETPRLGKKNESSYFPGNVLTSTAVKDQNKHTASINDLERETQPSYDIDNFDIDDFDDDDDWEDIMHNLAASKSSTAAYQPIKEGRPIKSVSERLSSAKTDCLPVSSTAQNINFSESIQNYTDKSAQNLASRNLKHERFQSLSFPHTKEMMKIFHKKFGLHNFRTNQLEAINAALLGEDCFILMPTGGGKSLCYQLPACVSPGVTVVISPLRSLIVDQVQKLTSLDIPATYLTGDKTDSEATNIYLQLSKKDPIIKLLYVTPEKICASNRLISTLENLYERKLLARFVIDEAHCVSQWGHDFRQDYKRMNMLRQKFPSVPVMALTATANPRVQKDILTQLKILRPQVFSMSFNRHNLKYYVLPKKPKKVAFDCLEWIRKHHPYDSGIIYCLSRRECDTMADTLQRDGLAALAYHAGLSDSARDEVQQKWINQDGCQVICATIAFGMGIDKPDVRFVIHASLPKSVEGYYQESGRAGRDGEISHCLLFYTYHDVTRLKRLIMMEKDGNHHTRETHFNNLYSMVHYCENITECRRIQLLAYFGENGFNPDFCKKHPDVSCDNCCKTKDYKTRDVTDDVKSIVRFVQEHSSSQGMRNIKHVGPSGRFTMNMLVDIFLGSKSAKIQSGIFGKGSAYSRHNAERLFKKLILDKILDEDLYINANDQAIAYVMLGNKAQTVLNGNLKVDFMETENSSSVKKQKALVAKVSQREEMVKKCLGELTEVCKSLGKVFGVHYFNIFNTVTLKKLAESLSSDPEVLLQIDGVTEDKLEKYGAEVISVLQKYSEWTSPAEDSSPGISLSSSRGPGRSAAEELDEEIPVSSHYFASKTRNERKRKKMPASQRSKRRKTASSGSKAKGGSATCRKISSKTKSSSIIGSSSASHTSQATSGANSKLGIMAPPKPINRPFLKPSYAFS

In the case of `O=C(NCCNCC(O)COc1ccc(O)cc1)N1CCOCC1` (configuration not stated), the outcome [1] is reported as “inactive”, the activity change, negative = inhibition ([2]; at 57.5 µM (top of the series)) is reported as -2.06% (inactive) and the max response [2, 19] is reported as -28.3%. For the same molecule, the max response [2, 20] was -30.3%, the outcome [3] was “inactive” and the outcome [4] was “inactive”. For the same molecule, the outcome [5] was “inactive”, the Potency [6] was “inactive” and the Potency [7] was “inactive”. For the same molecule, the outcome [8] was “inactive”, the outcome [9] was “inactive” and the Potency [10] was “inactive”. For the same molecule, the Potency [11] was “inactive”, the Potency [12] was “inactive” and the outcome [13] was “inactive”. The outcome [14] was “inactive”, the outcome [15] was “inactive” and the outcome [16] was “inactive”.
For `CC(=O)N=c1sc(S(N)(=O)=O)nn1C`, the activity change, negative = inhibition ([2]; at 25.7 µM (top of the series)) was -5.24% (inactive), the activity change, negative = inhibition ([2]; at 57.5 µM (top of the series)) was -1.51% (inactive) and the max response [2, 19] was -10.9% and 5.08%. The max response [2, 20] was -12.6% and 4.84%.
For `CN1C(=O)OC(C)(C)C1=O`, the activity change, negative = inhibition ([2]; at 25.7 µM (top of the series)) was 0.553% (inactive), the max response [2, 19] was 9.38% and the max response [2, 20] was 10.6%.
In the case of `NCC(O)CC(=O)O` (configuration not stated), the activity change, negative = inhibition ([2]; at 57.5 µM (top of the series)) is reported as 7.57% (inactive), the max response [2, 19] is reported as 11% and the max response [2, 20] is reported as 22.3%.
With `Cc1cccc(C)c1NC(=O)C1CCCCN1C` (configuration not stated) the activity change, negative = inhibition ([2]; at 57.5 µM (top of the series)) was 7.8% (inactive), the max response [2, 19] was 19% and the max response [2, 20] was 29.6%.
With `CCSc1ccc2c(c1)N(CCCN1CCN(C)CC1)c1ccccc1S2` the activity change, negative = inhibition ([2]; at 25.7 µM (top of the series)) was -4.9% (inactive), the max response [2, 19] was -20.1% and the max response [2, 20] was -23.8%.
In the case of `Nc1ccc(N=Nc2ccccc2)c(N)n1`, the activity change, negative = inhibition ([2]; at 25.7 µM (top of the series)) is reported as -0.0516% (inactive), the activity change, negative = inhibition ([2]; at 57.5 µM (top of the series)) is reported as 17.8% (inactive) and the max response [2, 19] is reported as -20.4% and -3.25%. The max response [2, 20] was -21.4% and 16.6%.
For `C[C@@](Cc1ccc(O)c(O)c1)(NN)C(=O)O`, the activity change, negative = inhibition ([2]; at 57.5 µM (top of the series)) was -0.657% (inactive), the max response [2, 19] was -17.5% and the max response [2, 20] was -16%. The outcome [3] was “inactive”, the outcome [4] was “inactive” and the outcome [5] was “inactive”. For the same molecule, the outcome [9] was “inactive”, the Potency [10] was 10 µM (active) and the outcome [14] was “inactive”. For the same molecule, the outcome [15] was “inactive”, the outcome [17] was “inactive” and the outcome [16] was “inactive”.
With `Oc1cccc(O)c1O` the Potency [18] was “inactive”.
With `CC1=CCC2CC1C2(C)C` (configuration not stated) the Potency [18] was “inactive”.

Source: PubChem BioAssay (NCATS)
